Legend:
Assay in all cases: thermal shift delta Tm vs DMSO control; higher = stronger stabilization (binding)
Conditions in all cases: 12.5 µM; protein concentration 2 µM
[1] = tested on: LOC_OS04G57630-cb004
In short: (§1)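 Rice kinase domain constructs, made in E. coli and purified, were placed in 96-well plates at 2 μM in 19.5 μl of 100 mM potassium phosphate pH 7.5, 150 mM NaCl, 10% glycerol and 5 × SYPRO Orange, with compound in DMSO. A temperature ramp from 25°C to 95°C at 0.05°C/s was used for differential scanning fluorimetry. The melting temperature shift is a triplicate mean compared with DMSO-only protein, derived from Boltzmann fits.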

[2] = tested on: LOC_OS05G07850-cb002
In short: as §1

[3] = tested on: LOC_OS05G16824-cb004
In short: as §1

[4] = tested on: LOC_OS05G28520-cb001
In short: as §1

[5] = tested on: LOC_OS05G30820-cb001
In short: as §1

[6] = tested on: LOC_OS05G43570-cb004
In short: as §1

[7] = tested on: LOC_OS06G16330-cb003
In short: as §1

[8] = tested on: T1, LOC_OS06G22820-cb001
T1 sequence (whole entry): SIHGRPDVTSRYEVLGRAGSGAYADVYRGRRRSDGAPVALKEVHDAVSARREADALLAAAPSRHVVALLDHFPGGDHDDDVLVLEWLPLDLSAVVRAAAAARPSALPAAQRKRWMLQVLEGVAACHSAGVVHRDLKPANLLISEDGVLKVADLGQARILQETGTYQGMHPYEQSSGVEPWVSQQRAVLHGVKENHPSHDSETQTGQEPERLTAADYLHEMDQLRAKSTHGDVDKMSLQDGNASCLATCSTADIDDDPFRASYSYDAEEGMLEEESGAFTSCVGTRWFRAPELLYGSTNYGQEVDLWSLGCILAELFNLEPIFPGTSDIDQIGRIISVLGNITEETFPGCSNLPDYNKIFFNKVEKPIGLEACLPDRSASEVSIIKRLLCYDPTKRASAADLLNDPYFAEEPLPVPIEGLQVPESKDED
In short: as §1

[9] = tested on: LOC_OS07G06570-cb004
In short: as §1

[10] = tested on: LOC_OS07G07230-cb001
In short: as §1
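Also: purified Escherichia coli-expressed rice kinase domain construct.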

Chain of LOC_OS06G16330-cb003 (as listed by the source): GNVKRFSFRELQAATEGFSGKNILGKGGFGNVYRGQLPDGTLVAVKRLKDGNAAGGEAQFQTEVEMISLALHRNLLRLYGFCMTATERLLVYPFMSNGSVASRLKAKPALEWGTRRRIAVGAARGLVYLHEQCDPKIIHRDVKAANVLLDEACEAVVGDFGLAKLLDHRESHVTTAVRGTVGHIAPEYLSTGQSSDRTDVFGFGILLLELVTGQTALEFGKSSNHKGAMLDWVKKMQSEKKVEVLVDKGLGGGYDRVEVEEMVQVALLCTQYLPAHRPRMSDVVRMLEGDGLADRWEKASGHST

Row | Compound | thermal shift delta Tm [1] [°C] | thermal shift delta Tm [2] [°C] | thermal shift delta Tm [3] [°C] | thermal shift delta Tm [4] [°C] | thermal shift delta Tm [5] [°C] | thermal shift delta Tm [6] [°C] | thermal shift delta Tm [7] [°C] | thermal shift delta Tm [8] [°C] | thermal shift delta Tm [9] [°C] | thermal shift delta Tm [10] [°C]
1 | Cc1cc(Nc2ncc(Cl)c(Nc3ccccc3S(=O)(=O)C(C)C)n2)c(OC(C)C)cc1C1CCNCC1 [Ceritinib (LDK378)] | 0.2 | 3.05 | -1.5 | 0.31 | 0.63 | 0.27 | 4.76 | 0.68 | 1.5 | 0.14
2 | CC(C)(O)CC(=O)NCCn1ccc2ncnc(Nc3ccc(Oc4cccc(C(F)(F)F)c4)c(Cl)c3)c21 | 1.06 | 0.82 | 2.1 | -0.31 | 0.35 | 1.03 | 0.72 | 1.33 | 0.78 | -1.32
3 | COc1cc(Nc2ncc3c(n2)-c2ccc(Cl)cc2C(c2c(F)cccc2OC)=NC3)ccc1C(=O)O [Alisertib (MLN8237)] | -0.1 | 10.3 | 5.74 | 0.02 | 0.19 | 0.06 | 2.21 | 0.35 | 0.77 | 0.11
4 | CC(C)c1ccc2oc3nc(N)c(C(=O)O)cc3c(=O)c2c1 [Amlexanox] | 0.42 | 2.22 | 2.16 | 0.29 | 2.58 | 0.12 | 2.5 | 0.56 | 0.44 | 0.63
5 | Cc1ccc(NC(=O)c2ccc(CN3CCN(C)CC3)cc2)cc1Nc1nccc(-c2cccnc2)n1 [Imatinib (STI571)] | 0.39 | 2.43 | -0.13 | 0.71 | 0.5 | 0.23 | 0.3 | 0.22 | 1.37 | 0.97
6 | Oc1c(F)cc(-c2cnccc2-c2ccc(N3CCOCC3)cc2)cc1F | 0.16 | 3.05 | -0.48 | 0.43 | 0.5 | 0.44 | 0.26 | 0.6 | 0.96 | 0.44
7 | Cn1ncc(Cl)c1-c1cc(C(=O)N[C@H](CN)Cc2cccc(F)c2)sc1Cl | -0.03 | 0.66 | -1.28 | 0.54 | 0.43 | 0.61 | 0.52 | 0.88 | 1.37 | 0.28
8 | COc1cc2ncc(-c3ccccc3)nc2cc1OC [Tyrphostin AG 1296] | 0.05 | 5.59 | 2.99 | -0.06 | 0.8 | 0.08 | 2.24 | 0.24 | 1.65 | 0.83
9 | CCS(=O)(=O)Nc1ccc2c(c1)/C(=C(/Nc1ccc(CN3CCCCC3)cc1)c1ccccc1)C(=O)N2 [Hesperadin] | 7.62 | 11.8 | 16.8 | -0.02 | 2.48 | 0.56 | 13.1 | 0.6 | 0.84 | -0.17
10 | CC(C)n1nc(-c2ccc3oc(N)nc3c2)c2c(N)ncnc21 | 0.37 | 7.34 | -0.35 | 0.63 | 0.45 | 0.24 | 2.84 | 0.75 | 1.22 | 0.29
11 | COc1ccc(C(=O)Nc2sc3c(c2C(N)=O)CCCC3)cc1OC | 0.24 | 5.8 | -1.08 | 0.65 | 0.5 | 0.59 | 5.12 | 0.46 | 1.73 | 0.5
12 | COc1cc(Nc2c(C#N)cnc3cc(OCCCN4CCN(C)CC4)c(OC)cc23)c(Cl)cc1Cl [Bosutinib (SKI-606)] | -0.3 | 0.13 | -0.71 | 0.48 | 0.5 | 0.48 | -0.26 | 0.74 | 0.61 | 0.26
13 | CN(C)CCCn1cc(C2=C(c3c[nH]c4ccccc34)C(=O)NC2=O)c2ccccc21 | 0.12 | 3.88 | 1.25 | 0.24 | 0.37 | 0.07 | 0.14 | 0.44 | 0.94 | 0.81
14 | NC(=O)c1ccc2nc(-c3ccc(Oc4ccc(Cl)cc4)cc3)[nH]c2c1 [Chk2 Inhibitor II (BML-277)] | -0.02 | 3.29 | 2.79 | 0.29 | -0.18 | 0.06 | 0.28 | 0.74 | -0.16 | -0.75
15 | O=C1Nc2ccc(CN3C(=O)CSC3=O)cc2/C1=C/c1cc(CN2CCOCC2)c[nH]1 | 1.02 | 6.39 | 8.47 | 0.01 | 0.12 | 0.23 | 9.36 | 1.05 | 1.86 | 0.48
16 | Cc1c(NC(=O)OC[C@@H]2COCCN2)cn2ncnc(Nc3ccc4c(cnn4Cc4cccc(F)c4)c3)c12 | 0.21 | 0.64 | 0.54 | 0.43 | 0.46 | 0.75 | -0.49 | 0.8 | 0.91 | 0.29
17 | C=CC(=O)Nc1cc(Nc2nccc(-c3cn(C)c4ccccc34)n2)c(OC)cc1N(C)CCN(C)C [Osimertinib (AZD9291)] | 0.2 | 13.5 | -1.95 | 0.53 | 0.54 | 0.3 | 5.5 | 0.25 | 1.03 | 0.47
18 | COc1cc(OC)c(C=C2C(=O)Nc3ccccc32)c(OC)c1 | 0.1 | 0.55 | -0.46 | 0.31 | 0.46 | -0.11 | -0.29 | 0.44 | 1.13 | 0.96

Source: the supplement of paper PMC9694430
